The sample as a whole holds a higher share of the strongest signals than the screen did.
Legend:
Assay in all cases: glycan array binding signal (z-score within array); higher = stronger binding
Settings in all cases: glycan notation: IUPAC condensed, linker removed
[1] = target: Fuc(a1-2)Gal(b1-4)GlcNAc(b1-3)Gal(b1-4)GlcNAc(b1-3)Gal(b1-4)GlcNAc
Summary of the method: (§1)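 Negative Z-scores can be read as non-binding. The Z-score is calculated within each array and then averaged across arrays of one protein sequence at different concentrations or buffers and across linkers. Arrays, 3228 in all, were curated from the Consortium for Functional Glycomics database and kept only where the protein sequence was available.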

[2] = target: Fuc(a1-2)Gal6S(b1-4)GlcNAc
Summary of the method: as §1

[3] = target: Fuc(a1-3)[Gal3S(b1-4)]Glc6S
Summary of the method: as §1

[4] = target: Fuc(a1-3)[Gal3S(b1-4)]GlcNAc6S
Summary of the method: as §1

[5] = target: Fuc(a1-3)[GalNAc(b1-4)]GlcNAc
Summary of the method: as §1

[6] = target: Gal(b1-4)GlcNAc(b1-3)[Gal(b1-4)GlcNAc(b1-6)]GalNAc
Summary of the method: as §1

[7] = target: Gal3S(b1-3)[Fuc(a1-4)]GlcNAc
Summary of the method: as §1

Gal3S(b1-4)Glc = target: Gal3S(b1-4)Glc
Summary of the method: as §1

Gal3S6S(b1-4)GlcNAc6S = target: Gal3S6S(b1-4)GlcNAc6S
Summary of the method: as §1

GalNAc(b1-3)Gal = target: GalNAc(b1-3)Gal
Summary of the method: as §1

[8] = target: GlcNAc(b1-4)Gal(b1-4)GlcNAc
Summary of the method: as §1

[9] = target: Neu5Ac(a2-3)Gal(b1-4)[Fuc(a1-3)]GlcNAc6S
Summary of the method: as §1

[10] = target: Neu5Ac(a2-3)[GalNAc(b1-4)]Gal(b1-4)GlcNAc
Summary of the method: as §1

Neu5Ac(a2-6)Gal(b1-4)Glc = target: Neu5Ac(a2-6)Gal(b1-4)Glc
Summary of the method: as §1

[11] = target: Neu5Ac(a2-6)Gal(b1-4)GlcNAc(b1-3)Gal(b1-4)[Fuc(a1-3)]GlcNAc(b1-3)Gal(b1-4)[Fuc(a1-3)]GlcNAc
Summary of the method: as §1

[12] = target: Neu5Ac(a2-8)Neu5Ac(a2-8)Neu5Ac
Summary of the method: as §1

[13] = target: Neu5Ac(a2-8)Neu5Ac(a2-8)Neu5Ac(a2-3)[GalNAc(b1-4)]Gal(b1-4)Glc
Summary of the method: as §1

Neu5Ac(b2-6)GalNAc = target: Neu5Ac(b2-6)GalNAc
Summary of the method: as §1

[14] = target: Fuc(a1-2)[GalNAc(a1-4)]Gal(b1-4)GlcNAc
Summary of the method: as §1

[15] = target: Fuc(a1-3)[Gal(b1-4)]GlcNAc(b1-4)Gal(b1-4)[Fuc(a1-3)]GlcNAc
Summary of the method: as §1

[16] = target: Gal(b1-4)GlcNAc(b1-3)GalNAc
Summary of the method: as §1

[17] = target: GlcNAc(b1-3)[GlcNAc(b1-6)]GalNAc
Summary of the method: as §1

GlcNAc(b1-6)GalNAc = target: GlcNAc(b1-6)GalNAc
Summary of the method: as §1

[18] = target: Man(a1-3)[Man(a1-6)]Man(b1-4)GlcNAc(b1-4)GlcNAc
Summary of the method: as §1

Neu5Ac(a2-3)Gal = target: Neu5Ac(a2-3)Gal
Summary of the method: as §1

[19] = target: Neu5Ac(a2-3)Gal(b1-3)[Fuc(a1-4)]GlcNAc
Summary of the method: as §1

[20] = target: Neu5Ac(a2-3)Gal(b1-4)GlcNAc
Summary of the method: as §1

[21] = target: Neu5Ac(a2-3)Gal(b1-4)GlcNAc(b1-3)Gal(b1-4)GlcNAc(b1-3)Gal(b1-4)GlcNAc
Summary of the method: as §1

[22] = target: Neu5Ac(a2-3)Gal(b1-4)[Fuc(a1-3)]GlcNAc(b1-3)Gal(b1-4)[Fuc(a1-3)]GlcNAc(b1-3)Gal(b1-4)[Fuc(a1-3)]GlcNAc
Summary of the method: as §1

[23] = target: Neu5Gc(a2-3)Gal(b1-3)[Fuc(a1-4)]GlcNAc
Summary of the method: as §1

Binder	glycan array binding signal (z-score) [1]	glycan array binding signal (z-score) [2]	glycan array binding signal (z-score) [3]	glycan array binding signal (z-score) [4]	glycan array binding signal (z-score) [5]	glycan array binding signal (z-score) [6]	glycan array binding signal (z-score) [7]	glycan array binding signal (z-score) (Gal3S(b1-4)Glc)	glycan array binding signal (z-score) (Gal3S6S(b1-4)GlcNAc6S)	glycan array binding signal (z-score) (GalNAc(b1-3)Gal)	glycan array binding signal (z-score) [8]	glycan array binding signal (z-score) [9]	glycan array binding signal (z-score) [10]	glycan array binding signal (z-score) (Neu5Ac(a2-6)Gal(b1-4)Glc)	glycan array binding signal (z-score) [11]	glycan array binding signal (z-score) [12]	glycan array binding signal (z-score) [13]	glycan array binding signal (z-score) (Neu5Ac(b2-6)GalNAc)	glycan array binding signal (z-score) [14]	glycan array binding signal (z-score) [15]	glycan array binding signal (z-score) [16]	glycan array binding signal (z-score) [17]	glycan array binding signal (z-score) (GlcNAc(b1-6)GalNAc)	glycan array binding signal (z-score) [18]	glycan array binding signal (z-score) (Neu5Ac(a2-3)Gal)	glycan array binding signal (z-score) [19]	glycan array binding signal (z-score) [20]	glycan array binding signal (z-score) [21]	glycan array binding signal (z-score) [22]	glycan array binding signal (z-score) [23]
L-Selectin (Mus musculus), P18337 (protein) MVFPWRCEGTYWGSRNILKLWVWTLLCCDFLIHHGTHCWTYHYSEKPMNWENARKFCKQNYTDLVAIQNKREIEYLENTLPKSPYYYWIGIRKIGKMWTWVGTNKTLTKEAENWGAGEPNNKKSKEDCVEIYIKRERDSGKWNDDACHKRKAALCYTASCQPGSCNGRGECVETINNHTCICDAGYYGPQCQYVVQCEPLEAPELGTMDCIHPLGNFSFQSKCAFNCSEGRELLGTAETQCGASGNWSSPEPICQVVQCEPLEAPELGTMDCIHPLGNFSFQSKCAFNCSEGRELLGTAETQCGASGNWSSPEPICQETNRSFSKIKEGDYNPLFIPVAVMVTAFSGLAFLIWLARRLKKGKKSQERMDDPY	-0.485	-0.072	3.99	4.9	-0.454	-0.393	3.61	0.558	4.38	-0.436	-0.044	8.82	-0.282	-0.214	-0.252	-0.493	-0.235	-0.495												
E-Selectin (Mus musculus), Q00690 (protein) MNASRFLSALVFVLLAGESTAWYYNASSELMTYDEASAYCQRDYTHLVAIQNKEEINYLNSNLKHSPSYYWIGIRKVNNVWIWVGTGKPLTEEAQNWAPGEPNNKQRNEDCVEIYIQRTKDSGMWNDERCNKKKLALCYTASCTNASCSGHGECIETINSYTCKCHPGFLGPNCEQAVTCKPQEHPDYGSLNCSHPFGPFSYNSSCSFGCKRGYLPSSMETTVRCTSSGEWSAPAPACHVVECEALTHPAHGIRKCSSNPGSYPWNTTCTFDCVEGYRRVGAQNLQCTSSGIWDNETPSCKAVTCDAIPQPQNGFVSCSHSTAGELAFKSSCNFTCEQSFTLQGPAQVECSAQGQWTPQIPVCKAVQCEALSAPQQGNMKCLPSASGPFQNGSSCEFSCEEGFELKGSRRLQCGPRGEWDSKKPTCSAVKCDDVPRPQNGVMECAHATTGEFTYKSSCAFQCNEGFSLHGSAQLECTSQGKWTQEVPSCQVVQCPSLDVPGKMNMSCSGTAVFGTVCEFTCPDDWTLNGSAVLTCGATGRWSGMPPTCEAPVSPTRPLVVALSAAGTSLLTSSSLLYLLMRYFRKKAKKFVPASSCQSLQSFENYHVPSYNV	-0.255		5.1	2.52			4.55					3.24							-0.301	0.598	-0.338	-0.279	-0.272	-0.288	-0.277	4.47	-0.333	-0.184	3.13	4.57

From the supplement of paper PMC8728848
